Source: PubChem BioAssay
Shown is part of a subset that was picked to be rich in hits.
HEK293 cAMP cs – qHTS Assay for Agonists of the Thyroid Stimulating Hormone Receptor: Activators of Intracellular cAMP Concentrations in Parental HEK 293; parental HEK293 CNG cAMP sensor, membrane potential fluorescence; Potency, µM (highest dose often 57.1 µM), without a hit: at the highest dose activation, usual class: activators; 2.5% of 73,000 active; further: % of control where 0% means no effect; nearly all actives have a fitted effect of over 55% in size
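Counterscreen for endogenous-receptor signalling: CNG-channel HEK 293 cells report cAMP rise by membrane depolarization. After 60 min dye equilibration with 100 uM RO 20-1724, compounds incubated 30 min before bottom-read fluorescence at 590 nm.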
TSHR ag – qHTS Assay for Agonists of the Thyroid Stimulating Hormone Receptor; Thyrotropin receptor (Homo sapiens), P16473; HEK293-CNG-TSHR cells (CNG channel as cAMP sensor), membrane potential dye, cAMP; Potency, µM (top dose mostly 57.1 µM), for the others: top-dose activation, actives largely listed as activators; 0.48% of 73,000 active; active means well fitted activation curve with a large enough effect in the main read-out, with a control signal flat, not every such curve was filed as active; inconclusive means small, poorly fitted or top-dose-only effect, or a change in a side signal; inactive means no such curve, though single readings can be large or run the other way; % of control where 0% means no effect;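 further: the control signal comes from parental cells without the receptor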
Target sequence (P16473 whole entry, looked up): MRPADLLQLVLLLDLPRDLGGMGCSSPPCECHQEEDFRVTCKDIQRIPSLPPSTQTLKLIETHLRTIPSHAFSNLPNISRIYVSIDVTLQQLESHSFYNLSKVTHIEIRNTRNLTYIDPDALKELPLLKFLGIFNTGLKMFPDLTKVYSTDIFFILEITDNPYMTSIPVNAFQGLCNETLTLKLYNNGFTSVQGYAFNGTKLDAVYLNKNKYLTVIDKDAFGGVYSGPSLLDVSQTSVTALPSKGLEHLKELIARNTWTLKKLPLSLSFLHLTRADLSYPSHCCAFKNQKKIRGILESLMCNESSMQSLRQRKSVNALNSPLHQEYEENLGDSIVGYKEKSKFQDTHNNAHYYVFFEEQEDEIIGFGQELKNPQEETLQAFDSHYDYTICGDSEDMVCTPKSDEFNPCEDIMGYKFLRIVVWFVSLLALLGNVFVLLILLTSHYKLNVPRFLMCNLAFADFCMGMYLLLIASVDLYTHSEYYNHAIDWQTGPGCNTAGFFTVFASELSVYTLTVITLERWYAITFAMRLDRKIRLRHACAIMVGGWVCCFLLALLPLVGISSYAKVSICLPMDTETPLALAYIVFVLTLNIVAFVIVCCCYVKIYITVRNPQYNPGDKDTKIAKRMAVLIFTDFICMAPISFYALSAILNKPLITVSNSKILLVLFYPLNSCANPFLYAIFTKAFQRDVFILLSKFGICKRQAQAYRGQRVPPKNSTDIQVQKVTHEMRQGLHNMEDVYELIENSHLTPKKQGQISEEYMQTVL
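HEK 293 cells stably expressing TSHR and a cAMP-gated CNG channel; parental CNG-only cells as counterscreen. Cells preloaded 60 min with membrane potential dye plus 100 uM RO 20-1724, then compound 30 min; fluorescence read at 590 nm.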
Imprint erasure – qHTS Assay for Compounds that Induce Erasure of Genomic Imprints | mouse ES Peg3-LacZ reporter, beta-gal luminescence, 40 h | 0.02% of 110,000 active | Potency, µM (titrated, usually from 60.7 µM), without a hit: top-dose activity change, positive = activation, usual class: activators | AID 1948, 2009
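Each well holds 300 Peg3LacZ-Neo (maternal) female ES cells incubated 40 h at 37C, 5% CO2. LacZ is measured by BetaGlo luminescence, with AC50 and maximum efficacy derived from dose-response curves.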
An asterisk follows results filed as active; ? = inconclusive; . = no result given; [ ] = dose if it differs, or a comment. Unless noted, the call rests on the fitted dose curve; in most records, active means well fitted activation curve with a large enough effect; inconclusive means small, poorly fitted or top-dose-only effect; inactive means no such curve, though single readings can be large or run the other way. Potency means the concentration at half of the fitted maximal effect.

SMILES	HEK293 cAMP cs	TSHR ag	Imprint erasure
COc1ccc(CNC(=O)c2cc(-c3ccc(OC)c(OC)c3)nc3n[nH]c(-c4ccc(C)cc4)c23)cc1	.	.	-21%[10.9 µM]
CCCn1c(-c2ccc(F)cc2)nc2c(N3CCC(N(C)C)C3)nc(C)nc21 (centres undefined)	?	?	-10%
CCOc1ccc(NC(=O)N2CCC(N3CCCCC3)CC2)cc1	.	.	6%[10.9 µM]
Fc1ccc(C(c2nnnn2Cc2ccccc2)N2CCSCC2)cc1 (centres undefined)	13µM*	?	-8%
CN1CCN(c2ncc3nc(-c4cccs4)c(=O)n(CCc4ccccc4)c3n2)CC1	-1%	4%	-4%
c1ccc(-c2cc3c(-n4cccc4)ncnc3o2)cc1	20µM*	?	-15%
COC(=O)c1ccccc1NC(=O)CSc1nnnn1C1CCCCC1	27%	28%	-58%
COc1ccc(N2CCN(C(=O)Cn3cnc4sc(C)c(S(=O)(=O)N5CCC(C)CC5)c4c3=O)CC2)cc1	.	.	-7%[10.9 µM]
CC(C)OC(=O)c1ccc(N2C(=O)C3CC=CCC3C2=O)cc1 (centres undefined)	0%	.	-3%
COCCNc1cc(-c2ccccc2C(F)(F)F)ncn1	0.32µM*	?	-9%
CCCn1cnc2c(c1=O)c1nc3ccccc3nc1n2CCC1=CCCCC1	19%	.	6%
COCC(C)n1c(C)cc(C(=O)COC(=O)c2c(NC(C)=O)sc(C)c2C)c1C (centres undefined)	4%	13µM*	-9%
COCCNC(=O)C(c1ccc(C)o1)N(C(=O)c1snc(C(N)=O)c1N)c1ccc(C)c(C)c1 (centres undefined)	23%	.	.
O=C(CN(Cc1ccc2c(c1)OCO2)C(=O)CSc1nc2ccccc2o1)NC1CCCCC1	16µM*	?	5%
COc1cccc(NC(=O)CCN2CCN(c3ccccc3)CC2)c1	.	.	-10%[10.9 µM]
CCOC(=O)c1ccccc1NC(=O)CSc1nnc(COc2ccccc2C)n1C	16µM*	?	-18%
Cc1ccccc1Cn1c(-c2cncs2)nc2ccccc21	32µM*	?	.
COc1cccc(C(=O)NC2=NCCS2)c1OC	-3%	-5%	-37%
CC1(C)Cc2ccccc2-c2nnc(SCc3ccc(C#N)cc3)n21	25µM*	?	-14%
O=C(O)CNCC1COc2ccccc2O1 (centres undefined)	-23%	9%	4%
Cc1cc(C)n(-c2ccn(Cc3ccc(Cl)cc3Cl)c(=O)n2)n1	16µM*	?	-15%
COc1ccc(OC)c(CNC(=O)C2CCN(S(=O)(=O)N3CCCC3)CC2)c1	3%	1%[11.4 µM]	0%
N#Cc1ccc2ccn(CC(=O)NC3CCCCCC3)c2c1	3.2µM*	?	-7%
Cc1ccc(Cl)cc1N1CCN(C(c2ccc(C#N)cc2)c2nnnn2C2CCCC2)CC1 (centres undefined)	1.3µM*	?	-5%
Cc1cccc(-c2nnc3sc(-c4ccccc4C)nn23)c1	32µM*	?	-14%
SMILES	HEK293 cAMP cs	TSHR ag	Imprint erasure
COCCn1c(=O)c(-c2ccc(Cl)cc2)nc2cnc(OC)nc21	10%	1%	.
COc1ccc2c(c1)C(c1ccccc1C)CC(=O)O2 (centres undefined)	.	.	-5%[97.3 µM]
COc1ccc(CN(C(=O)c2ccco2)c2ccc(Br)cc2)cc1OC	32µM*	?	-13%
Cc1ccc(N2CC(NC(=O)C3CCCCC3)CC2=O)cc1 (centres undefined)	.	.	9%[10.9 µM]
CCCN(C(=O)Cc1nc(-c2ccc(OC)cc2)no1)c1ccccc1C	.	.	4%[10.9 µM]
CC[C@@H](c1ccc2cc(O)ccc2c1)C(C)(C)C(=O)O	-9%[11.4 µM]	2%[11.4 µM]	13%[10.9 µM]
CCc1ccc(C2c3c(oc4ccc(C)cc4c3=O)C(=O)N2c2nc(C)c(C)s2)cc1 (centres undefined)	.	.	-7%[10.9 µM]
O=C(O)c1ccccc1NS(=O)(=O)c1ccccc1C(F)(F)F	-4%	5%	-5%
COC(=O)[C@@]1(Cc2ccc(F)cc2)[C@H]2c3cc(C(=O)N4CCCC4)n(Cc4ccc(C)c(F)c4F)c3C[C@H]2CN1C(=O)c1ccccc1	?	?	-29%
O=C1C2=C(Nc3cc([N+](=O)[O-])ccc3N2)O[C@@H]1c1ccc([C@H]2OC3=C(Nc4ccc([N+](=O)[O-])cc4N3)C2=O)cc1	5%[11.4 µM]	-3%[11.4 µM]	-7%[10.9 µM]
Nc1nc(Cl)nc2c1ncn2[C@@H]1O[C@@H](CO)[C@@H](O)[C@H]1O	7.9µM*	?	.
CCCC(=O)NCCc1nc2ccccc2n1Cc1c(F)cccc1Cl	.	.	-13%[10.9 µM]
O=C(c1ccccc1Cl)N1CCN(c2ccccn2)CC1	3%	-8%	4%
COc1ccccc1CNc1cc(-c2ccoc2)ncn1	12%	.	-10%
CCCc1cc(-c2n[nH]c(C)c2-c2ccc(C(=O)OCC)o2)c(O)cc1O	1%	-3%	-23%
N#Cc1c(SCc2ccccc2)nc(N2CCOCC2)c2c1CCCC2	12%[11.4 µM]	16%[11.4 µM]	-22%
Cc1ccc(C(=O)N2CCCC(c3nc4c(nnn4Cc4ccccc4)c(=O)[nH]3)C2)cc1 (centres undefined)	25µM*	?	-7%
COc1ccccc1-c1nnc(SCC(=O)NC2CCCCC2)o1	2%	7%	-11%
CC1(C)CC2CC(C)(CN2C(=O)COC(=O)c2ccc(Cl)cc2N)C1 (centres undefined)	25µM*	?	-17%
Cc1ccccc1OCc1nnc(SCC(=O)NCc2ccccc2)n1C	18%	5%	-12%
COc1ccc(CCNc2oc(COc3ccccc3F)nc2C#N)cc1	20µM*	?	-19%
O=C1c2ccccc2NC2CCCCC12 (centres undefined)	5µM*	?	-7%
O=C(COc1ccccc1F)OCc1cc(=O)n2nc(C3CC3)sc2n1	.	.	-6%[10.9 µM]
COc1ccc([C@H](O)c2ccccn2)cc1	4%[11.4 µM]	4%[11.4 µM]	-4%[10.9 µM]
CCN(C(=O)c1cc2cc3ccc(C)cc3nc2o1)c1ccc(OC)cc1	40µM*	?	-21%
SMILES	HEK293 cAMP cs	TSHR ag	Imprint erasure
COc1ccc(-c2cc(C(F)F)n3ncc(C(=O)N4CCSCC4)c3n2)cc1	?	?	-11%
CCOc1ccc(-c2cc(C(=O)N3CCN(c4cccc(C(F)(F)F)c4)CC3)c3ccccc3n2)cc1	.	.	-30%[10.9 µM]
CCOc1ccccc1NC(=O)c1ccccc1-c1nc(-c2ccccc2OC)no1	20µM*	?	-28%
O=C(Cn1cc(SCc2ccc(F)cc2)c2ccccc21)N1CCCC1	.	.	-17%[10.9 µM]
CCc1cccc(CC)c1NC1=NS(=O)(=O)c2ccccc21	.	.	6%[10.9 µM]
COc1cc(CN(C(=O)c2ccco2)c2ccc(C)cc2)ccc1O	23%	20%	-11%
CN(Cc1ccco1)c1nc(-c2cccnc2)nc2ccccc12	25µM*	?	-17%
CCOc1ccc(-c2nnc(SCc3nnc(-c4ccccc4)o3)n2-c2ccccc2F)cc1	13µM*	?	-15%
O=C(CSCc1ccccc1Cl)N1CCN(c2ccc(F)cc2)CC1	.	.	-18%[10.9 µM]
